# Experimental data reported in ChEMBL document CHEMBL3988442, “University of Dundee, Small-Polar-MMV Screening Library” (2021).
# The campaign covered roughly 53,000 compounds. About 900 (1.7%) showed an effect of 50% or more. The sample holds strong results, similar compounds and a random draw of the others, so the mix is not that of the screen.
# System: Mycobacterium tuberculosis
# Test: Cornell - Phenotypic assay to identify agents that inhibit growth of Mycobacterium tuberculosis
# Assay type: functional
# Parameters: scale not given: direction of the effect not stated beside the values
# Conditions: 10 mM as filed; unlikely as a test dose
row,SMILES,Percent Effect [%]
1,COCCN1C(=O)[C@H]2CC[C@@H]1CN(Cc1nnc(C3CC3)o1)C2,-7.325
2,CCC1=N[C@@]2(CC[C@@H]3CN(CC4CC4)C[C@@H]32)C(=O)N1CC.O=C(O)C(F)(F)F,7.399
3,Cc1cc(NCCS(C)(=O)=O)nc2cc3c(cc12)CCC3,21.34
4,Nc1cc(-c2nccnc2N2CCCC2)c2cc[nH]c2n1,-1.136
5,CN(C)S(=O)(=O)N1CCN(c2ccnc(N3CCCC3)n2)CC1,12.56
6,CCn1c(C2CCN(C(=O)c3cc(C4CC4)on3)CC2)nn(C)c1=O,4.422
7,Cc1cc2nc(C(C)C)cc(NCc3ccncc3)n2n1,-23.44
8,Cc1cc(C)cc(OCCCn2nc3ccccn3c2=O)c1,34.72
9,CCCc1nnc2sc(CC3CN(Cc4ccccc4)CCO3)nn12 (centres undefined),22.38
10,O=C(c1cc(COc2ccc3c(c2)OCO3)[nH]n1)N1CCCC1,105.4
11,CN(CCCOc1ccccc1)Cc1nc2c(cnn2C)c(=O)[nH]1,27.35
12,COc1cccc(S(=O)(=O)NC(=O)CCC2CCCC2)c1,12.89
13,CCCOc1cc(F)ccc1NC(=O)NCc1noc(C)n1,7.548
14,COCCC(=O)Nc1nccn1Cc1ccc(Br)cc1,27.83
15,CCc1nnc(CN(C)C(=O)C(CC)n2c(CC)nc3ccccc32)o1 (centres undefined),5.212
16,CNc1cc(-c2cccc(CN)c2)c2cc[nH]c2n1,80.74
17,COc1ccccc1C1(CNc2nnc(C)c(C)c2C#N)CCCC1,86.76
18,Cc1cnn(CC2CCCN2Cc2nnc(C(C)C)o2)c1 (centres undefined),-69.76
19,CCC(CO)(CO)NC(=O)C1CCC(=O)N(CCc2ccccc2)C1 (centres undefined),9.017
20,COCCO[C@H]1CCN(C(=O)c2cccnc2)[C@H]1Cc1cnn(C)c1.O=C(O)C(F)(F)F,12.42
21,CNC(=O)C1(C)CN(Cc2cn(C)c3ccc(F)cc23)CCO1 (centres undefined),75.75
22,CC(C)CCN1C[C@H]2C[C@H](C(=O)Nc3cccnc3)[C@@H](C1)O2.O=C(O)C(F)(F)F.O=C(O)C(F)(F)F,18.07
23,COc1cc(C(=O)N2CC(Oc3ccccc3Cl)C2)ccn1,25.67
24,Cc1cccc(NC2CCN(C(=O)Nc3cn[nH]c3)CC2)n1,5.834
25,Cc1noc([C@H]2C[C@H]3OCC[C@H]3N(C3CCC3)C2)n1.O=C(O)C(F)(F)F,-34.16

row,SMILES,Percent Effect [%]
1,COc1cccc2c3c(c(=O)[nH]c12)CCC(C)(C)O3,14.12
2,COCC(=O)N1CCCCC1c1ccncn1 (centres undefined),-40.59
3,CS(=O)(=O)N1CCCCC1c1ccc(Nc2cnccn2)nc1 (centres undefined),21.12
4,O=C(c1cc(Cn2ccc3ccccc32)[nH]n1)N1CCC[C@H]1CO,36.89
5,COc1cccc(CN2CCCCCC2c2cccs2)c1OC (centres undefined),35.04
6,O=C(COc1ccccc1)N1CCCC1c1ccc[nH]1 (centres undefined),85.82
7,NCc1cnn(-c2ccccc2C(=O)NCc2ccccc2Cl)c1,-1.327
8,NC(=O)CCNCc1c(Cl)cccc1N1CCCC1,-9.412
9,COc1ccc(OC)c([C@@H]2N[C@H](c3nccs3)Cc3ccsc32)c1,46.52
10,COc1ccc(-n2c(SC)nc(O)c(Cc3ccccc3)c2=O)cc1,13.52
11,CCN(CC)C(=O)c1ccc(NC(=O)CNc2ccc(Br)cc2F)cc1,-14.15
12,CCOCC(=O)Nc1cc(-c2cccc(F)c2F)n[nH]1,57.77
13,CN(C)CCNC(=O)CC1CCN(c2cccnn2)CC1,8.308
14,Cc1cc(N(C)CC2COc3ccccc3O2)nc(N)n1 (centres undefined),18.45
15,Fc1cccc2[nH]c(CN3CCn4c(nnc4C4CC4)C3)nc12,-6.1
16,Cc1ccc(CN2CCC3(CCCN3C(=O)C(C)C)CC2)o1,-8.279
17,Cc1ccc(C(=O)N2CCOC(c3ncc(CN(C)C)[nH]3)C2)cc1F (centres undefined),14.93
18,COc1ccc(NC(=O)C(c2ccc(OC)cc2)N2CCOCC2)cc1 (centres undefined),-0.3618
19,CCOCCN1CCN(CCc2ccc3c(c2)CCO3)CC1,-8.246
20,COc1ccc(-n2cnc(Cl)c2CO)cc1,11.93
21,CC1CCC(NS(=O)(=O)CC(=O)NC2(C(N)=O)CCCC2)CC1 (centres undefined),-11.11
22,CC(O)c1cccc(Nc2nc(NCCO)c3ccccc3n2)c1 (centres undefined),-13.85
23,Cc1cc(CN2CCCC2c2noc(C3CC3)n2)c2ccccc2n1 (centres undefined),12.61
24,CC(C)c1ncc(CN2CCOC(C(=O)Nc3ccccc3)C2)cn1 (centres undefined),-3.657
25,Cc1csc(CNC(=O)N2CCN(Cc3ccco3)CC2)n1,5.266

row,SMILES,Percent Effect [%]
1,Cn1cccc1C(O)CNS(=O)(=O)Cc1ccccc1 (centres undefined),-41.72
2,N#Cc1cccc(NC2CC(=O)N(C3Cc4ccccc4C3)C2)n1 (centres undefined),53.28
3,CS(=O)(=O)CCn1ccc(NC(=O)Cc2c[nH]c3ccccc23)n1,31.98
4,CN(C)C(=O)CN1CCN(c2cc(N3CCCC3CO)ncn2)CC1 (centres undefined),1.672
5,O=C(O)C(F)(F)F.O=C1Nc2ccccc2C12CCN(Cc1cccs1)CC2,50.44
6,CNC(=O)[C@H]1C[C@@H]2CN(C(=O)c3ccc(C)o3)C[C@@H]2N1S(C)(=O)=O,18.79
7,COc1cccc(CN(Cc2ccco2)Cc2[nH]cnc2C)c1.O=C(O)CC(O)(CC(=O)O)C(=O)O,-15.02
8,Cc1nc(N2CCCOC(Cn3cccn3)C2)c2sccc2n1 (centres undefined),26.84
9,CC(C)c1nc(-c2cc(C(=O)N3CCN(C)CC3)c3ccccn23)cs1.O=C(O)C(F)(F)F,-33.65
10,CN(C)CCNc1ccc(-c2nc(COc3ccccc3)no2)cn1,16.69
11,c1nc(-c2nc(C3CCOC3)no2)cs1 (centres undefined),-30.96
12,CC(Cc1ccco1)NS(=O)(=O)N1CCCCCC1 (centres undefined),68.78
13,CN(CCN1CCOC1=O)CC(=O)Nc1cc(F)cc(F)c1,-4.563
14,Cc1cc(C)n(C2CCN(c3ncnc4sc5c(c34)CCNC5)C2)n1 (centres undefined),11.06
15,CC(C)(C)CC(=O)N1CCC(c2nn(CCN)c3nccnc23)C1 (centres undefined),-1.305
16,O=C(Nc1ccnc(OC2CCOC2)c1)c1ccccc1Cl (centres undefined),61.48
17,N#Cc1nc(COc2ccc3c(c2)OCO3)oc1NC1CCCCC1,58.43
18,COc1nccnc1-c1cc(NC2CCCC2)nc2[nH]ccc12,101.6
19,CN(Cc1nnc(-c2cccs2)o1)C(C(N)=O)c1cccc(F)c1 (centres undefined),15.31
20,COc1cccc(NC(=O)Nc2ccc3c(c2)CC(=O)N3)c1,-2.338
21,CCCN(CC1CC1)C(=O)Cn1ccccc1=O,23.77
22,CN(C)C(=O)C1(C)CN(Cc2cn(C)c3ccccc23)CCO1 (centres undefined),34.96
23,CN(C)C(CNC(=O)c1nc(N2CCCC2)ncc1Cl)c1ccco1 (centres undefined),22.7
24,COc1ccc(NC(=O)CCn2nc(-c3cccs3)oc2=O)cc1OC,-4.295
25,CCc1nc(NS(=O)(=O)c2cccc(F)c2C)no1,37.51

row,SMILES,Percent Effect [%]
1,COCC1N(C(=O)Nc2ccccc2)[C@H]2CC[C@]1(O)CC2 (some centres undefined),-35.59
2,CCNc1ncc(C(=O)NCc2ccc(F)c(C(F)(F)F)c2)cn1,-33.7
3,COc1ccc(C(=O)NS(=O)(=O)c2cc(Cl)sc2Cl)cc1OC(F)F,76.92
4,Cc1nn(C)cc1S(=O)(=O)N[C@@H]1CCC[C@@H](N2CCCC2)[C@@H]1O,19.92
5,CCN(CC)C(=O)c1cc(C2(C)CCN(C(C)=O)CC2)nc(C)n1,3.743
6,CCNS(=O)(=O)c1ccc2c(c1)c(=O)n(CC)c(=O)n2CC,5.155
7,COc1cccc(CN2CCC(c3nn(CCN)c4nccnc34)C2)c1 (centres undefined),-33.21
8,COc1ccc(CNc2ncc(-c3cc(C)no3)c(C(C)C)n2)cc1,36.58
9,CC1c2cccn2CCN1C(=O)CCc1nc(C2CC2)no1 (centres undefined),7.661
10,CC1CCN(C(=O)CN2CC(c3nc(C4CC4)no3)C2)CC1.O=C(O)C(=O)O,-25.89
11,CC(C)C[C@H](N)COc1cccc(F)c1Oc1ccc(Cl)cc1,107.4
12,Cc1cnc(C)c(N2CCC(C(=O)O)(n3ccc(C(C)(C)C)n3)CC2)n1,5.905
13,CCC(CO)N(Cc1cccnc1)C(=O)c1ccncc1F (centres undefined),1.978
14,Cc1cn2c(n1)CCC(NC(=O)CCOc1ccccc1F)C2 (centres undefined),-34.23
15,Cc1nn(C)c(C)c1CNC1CCOc2ccccc21 (centres undefined),106.6
16,CCN(CC1CCCO1)C(=O)Nc1cc(OC)c(OC)cc1C (centres undefined),69.91
17,c1ccc(OCc2nc(CNCCn3cccn3)cs2)cc1,-6.946
18,Cl.O=C(Cn1c(-c2ccco2)cc2cccnc21)N1CCCC1,60.37
19,Cn1cc(NS(=O)(=O)c2ccc(OC(F)(F)F)cc2)ccc1=O,-35.35
20,Cc1ccc(S(=O)(=O)NCCc2ccoc2)s1,103.3
21,CC(C)(C)c1cc(NC(=O)NCCc2nnc3n2CCC3)c(C#N)s1,18.93
22,Cc1cnc(NC(=O)c2csc(NC3CCCC3)n2)s1,99.29
23,Cn1cc(N2C(=O)CC[C@@H]3[C@H]2CCN3Cc2cccc(C#N)c2)cn1.O=C(O)C(F)(F)F.O=C(O)C(F)(F)F,14.16
24,CCN1c2ccc(-c3cncn3CCCn3ccnc3C)cc2CC1C.Cl (centres undefined),54.49
